Most compounds without a hit are left out; they make up all but 3.4% or so of the library.
GPR151 activ = human GPR151 activation; Q8TDV0; PathHunter beta-arrestin GPR151 cells, luminescence; activation, % at 11.2 µM; 650,000 tested, 1% active; AID 1508602; in the data active means activation above about 4.9%;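 further: 0% = median of compound wells and 100% = cells with positive control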
FBW7 activator = human FBW7 E3 ligase activation, primary screen; Q969H0; AID 1259310; 650,000 tested, 0.13% active; AlphaScreen FBW7–phospho-cyclin E peptide binding, activator screen; normalized activity (activation), % at 26.1 µM; in the data active means normalized activity above about 1.9%;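 further: purified mutant Fbw7 with reduced substrate affinity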
Target sequence (Q969H0 whole entry, looked up): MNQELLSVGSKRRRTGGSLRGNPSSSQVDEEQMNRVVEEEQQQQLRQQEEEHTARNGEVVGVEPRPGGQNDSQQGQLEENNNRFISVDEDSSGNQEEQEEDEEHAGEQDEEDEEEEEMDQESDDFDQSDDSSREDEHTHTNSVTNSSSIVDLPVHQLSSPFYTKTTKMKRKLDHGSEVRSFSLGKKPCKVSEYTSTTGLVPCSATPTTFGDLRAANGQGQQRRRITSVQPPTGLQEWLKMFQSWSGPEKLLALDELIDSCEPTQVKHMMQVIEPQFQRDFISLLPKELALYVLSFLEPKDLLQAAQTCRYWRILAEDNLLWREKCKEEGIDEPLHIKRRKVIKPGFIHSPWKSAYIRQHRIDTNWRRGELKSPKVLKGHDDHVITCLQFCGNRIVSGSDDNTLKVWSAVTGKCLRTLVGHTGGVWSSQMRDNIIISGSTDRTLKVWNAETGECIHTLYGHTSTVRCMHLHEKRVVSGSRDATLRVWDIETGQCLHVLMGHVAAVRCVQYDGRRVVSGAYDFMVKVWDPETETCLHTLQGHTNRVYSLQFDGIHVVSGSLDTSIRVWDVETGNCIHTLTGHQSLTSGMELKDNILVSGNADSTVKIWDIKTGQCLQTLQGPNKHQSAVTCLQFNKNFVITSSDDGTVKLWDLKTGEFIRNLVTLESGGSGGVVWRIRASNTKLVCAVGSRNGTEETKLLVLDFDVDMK
MITF primary = blocks human microphthalmia-associated transcription factor; O75030; AlphaScreen MITF homodimerization, bead proximity signal; inhibition, % at 2.6 µM; 650,000 tested, 0.91% active; in the data active means inhibition above about 50%;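 further: 0% = vehicle wells with protein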
TEAD-YAP block = TEAD-YAP interaction inhibition. AID 1259422. HEK-TIYL cells, TEAD-Gal4/YAP UAS-luciferase luminescence. 640,000 tested, 1.4% active. inhibition, % at 9.12 µM; in the data active means inhibition above about 32%;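 further: 0% = median of test compound wells and 100% = reference inhibitor wells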
GPR151 confirm = confirmation of human GPR151 activators | shares compounds with GPR151 activ | GPR151 PathHunter beta-arrestin cells, luminescence, 90 min; % of EA-reagent control over plate median | activation, % at 11.2 µM | 6,700 tested, under 10 active | AID 1508609;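 active means mean percent activation across replicates above the confirmation screen cutoff of 4.91%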
GPR119 counter = GPR119 activation, counter-screen for GPR151 activators; 6,700 tested, 0.3% active; GPR119 PathHunter beta-arrestin cells, luminescence, 90 min; 0 = compound-well median, 100 = enzyme-acceptor control; AID 1508611; activation, % at 11.2 µM; shares compounds with GPR151 activ;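 active means mean percent activation in the counterscreen above 29.09%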;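 further: counterscreen on off-target GPR119 to flag nonselective hits from the GPR151 activator screen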
Starred values were filed as active, the others as inactive.

Screening CNc1ccccc1P(=O)(O)O returned GPR151 activ 6.3*, FBW7 activator 0, MITF primary -3, TEAD-YAP block 4, GPR151 confirm 1 and GPR119 counter -1.
For COc1cc(C2c3c(oc4ccc(F)cc4c3=O)C(=O)N2c2nccs2)ccc1O (configuration not stated) the results were GPR151 activ 6.2*, FBW7 activator 0, MITF primary 9, TEAD-YAP block 8, GPR151 confirm -1 and GPR119 counter 4.
COc1cc(C(=O)Nc2ccc(-c3nc4cc(C)cc(C)c4o3)cc2)cc(OC)c1OC was read as GPR151 activ 1, FBW7 activator 0, MITF primary -12 and TEAD-YAP block -14.
`COc1ccc(-c2nnc(SCCN3CCCCC3)nc2-c2ccc(OC)cc2)cc1` gave GPR151 activ 0, FBW7 activator 0, MITF primary 16 and TEAD-YAP block 6.
For CCOC(=O)c1nn(-c2ccc(C)c(C)c2)cc1O the results were GPR151 activ 0, FBW7 activator 0, MITF primary -1 and TEAD-YAP block -35.
CCC1CCCCN1S(=O)(=O)c1ccc(OC)cc1 (configuration not stated) was read as GPR151 activ 0, FBW7 activator 0, MITF primary 4 and TEAD-YAP block 7.
COC(=O)C1=CN(Cc2ccc(OC)c(OC)c2)C=C(C(=O)OC)C1c1ccc(F)cc1 was read as GPR151 activ 0, FBW7 activator 0, MITF primary -4 and TEAD-YAP block -21.
`CCOC(=O)CSc1nc(N)c2c3c(sc2n1)CCCC3` gave GPR151 activ 13*, FBW7 activator 1, MITF primary -3, TEAD-YAP block -8, GPR151 confirm -1 and GPR119 counter 0.
For Cc1ccc(C2=Nn3c(C)nnc3SC2)cc1 the results were GPR151 activ 2, FBW7 activator 0, MITF primary -4 and TEAD-YAP block 15.
CN(C)/C(CBr)=C1/N=C(c2ccccc2)OC1=O was read as GPR151 activ 0, FBW7 activator 0, MITF primary -3 and TEAD-YAP block -1.
For CCOC(=O)C1=C(CN2CCN(CC)CC2)NC(=O)NC1c1cc(C)ccc1C (configuration not stated) the results were GPR151 activ 7.5*, FBW7 activator 0, MITF primary -21, TEAD-YAP block -6, GPR151 confirm 0 and GPR119 counter 8.
`CCOc1ccc(CCNC(=O)c2[nH]c(C)c(C(C)=O)c2C)cc1OCC` gave GPR151 activ 14*, FBW7 activator 0, MITF primary -2, TEAD-YAP block -6, GPR151 confirm 0 and GPR119 counter 2.
Screening O=C(CSc1n[nH]c(-c2ccncc2)n1)c1ccc(Cl)cc1 returned GPR151 activ 5.0*, FBW7 activator 0, MITF primary -12, TEAD-YAP block 2, GPR151 confirm -1 and GPR119 counter -6.
O=C(Nc1nc2c(s1)CCc1ccccc1-2)c1ccc(S(=O)(=O)N2CCCC2)cc1 was read as GPR151 activ 2, FBW7 activator 0, MITF primary -8 and TEAD-YAP block 4.
Screening COc1ccc(C2/C(=C(/O)c3ccccc3)C(=O)C(=O)N2CCCn2ccnc2)c(OC)c1 (configuration not stated) returned GPR151 activ 5.9*, FBW7 activator 0, MITF primary -21, TEAD-YAP block 2, GPR151 confirm 2 and GPR119 counter -4.
For Cc1oc(-c2ccc(Cl)cc2)nc1CS(=O)CC(=O)NC(C)C (configuration not stated) the results were GPR151 activ 9.4*, FBW7 activator 0, MITF primary 6, TEAD-YAP block 3, GPR151 confirm -1 and GPR119 counter -9.
`CC(=O)Nc1ccc(NC(=O)c2ccc3nc(Nc4ccc(-n5ccnc5)cc4)sc3c2)cc1` gave GPR151 activ -2, FBW7 activator 0, MITF primary 4 and TEAD-YAP block -3.
COc1ccc2nc3sc(C(=O)Nc4ccc(N5CCOCC5)cc4)c(N)c3cc2c1 was read as GPR151 activ 0, FBW7 activator 0, MITF primary 13 and TEAD-YAP block -3.
`O=C(Nc1ccc(Cl)cc1F)c1cc(S(=O)(=O)NCc2ccco2)ccc1F` gave GPR151 activ -7, FBW7 activator 0, MITF primary 18 and TEAD-YAP block 5.
Screening COc1ccc(-c2cncc(C(=O)NCc3cccnc3)c2)cc1 returned GPR151 activ 2, FBW7 activator 0, MITF primary -5 and TEAD-YAP block -3.
Screening CC(/C=N\NC(=O)Cc1cccn1C)=C\c1ccccc1 returned GPR151 activ 1, FBW7 activator 0, MITF primary -4 and TEAD-YAP block -9.
`COc1ccc2c(c1)CC/C(=C\c1ccsc1)C2=O` gave GPR151 activ 1, FBW7 activator 0, MITF primary 8 and TEAD-YAP block -44.
`CCS(=O)(=O)N1CCN(Cc2ccc(OC)cc2)CC1` gave GPR151 activ 0, FBW7 activator 0, MITF primary 38 and TEAD-YAP block 6.
Screening CSc1nc(C(=O)N2CCc3nnc(CNC(=O)c4cccc(F)c4)n3CC2)cs1 returned GPR151 activ 5.2*, FBW7 activator 0, MITF primary 9, TEAD-YAP block 3, GPR151 confirm 1 and GPR119 counter 4.
For COc1ccc(CCNC(=O)/C=C\C(=O)O)cc1OC the results were GPR151 activ 5.0*, FBW7 activator 0, MITF primary 4, TEAD-YAP block -5, GPR151 confirm 2 and GPR119 counter 1.
`CCn1c2ccccc2c2cc(NC(=O)Cn3cnc4c3c(=O)n(C)c(=O)n4C)ccc21` gave GPR151 activ 6.1*, FBW7 activator 0, MITF primary 3, TEAD-YAP block -4, GPR151 confirm 0 and GPR119 counter -2.
For Cc1cc2ccccc2c(=O)n1CC(=O)N1CCN(c2ccccn2)CC1 the results were GPR151 activ 7.2*, FBW7 activator 0, MITF primary -2, TEAD-YAP block 10, GPR151 confirm 0 and GPR119 counter -9.
`Clc1ccc(Nc2ncnc3sc4c(c23)CCCC4)cc1` gave GPR151 activ 2, FBW7 activator 0, MITF primary -6 and TEAD-YAP block -1.
`CCC(=O)Nc1ccc2oc(-c3cccc(I)c3)nc2c1` gave GPR151 activ -3, FBW7 activator 0, MITF primary 6 and TEAD-YAP block -18.
`CC1(C)CC(=O)C2=C(C1)OC1=C(C(=O)CC(C)(C)C1)C2c1cc2ccccc2[nH]c1=O` gave GPR151 activ 1, FBW7 activator 0, MITF primary -2 and TEAD-YAP block -4.
